Test results from PubChem BioAssay AID686978 (National Center for Advancing Translational Sciences (NCATS), 2013).
The campaign covered roughly 420,000 compounds. About 64,000 (15%) were called active. About 27% were inconclusive and are not listed. The list is a sample of the results. Values without a mark were called inactive. Calls follow the shape of the dose curve; as a rule, active = well fitted inhibition curve with a large enough effect; inconclusive = small, poorly fitted or top-dose-only effect; inactive = flat fitted curve, though single readings scatter.

Assay: qHTS for Inhibitors of human tyrosyl-DNA phosphodiesterase 1 (TDP1): qHTS in cells in absence of CPT; also: nearly all actives have a fitted effect of over 55% in size
Details: DT40 Tdp1-/- hTDP1 cells, no CPT, ATP luminescence, 48 h; activity change, negative = growth inhibition: at 46.2 µM (top of the series)
Outline: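 Stably hTDP1-transfected Tdp1-null chicken DT40 cells were treated with library compounds minus camptothecin and grown for at least 48 hr at 37 °C, after which cellular ATP was quantified by luminescence.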
% is scaled to controls: 0 for no effect and ±100 for the full control effect; potency is read from the fitted curve at half-maximal effect.

Row | SMILES | activity change, negative = growth inhibition [%] | Potency
1 | COc1cc2[nH]c(=S)n(Cc3ccc(F)cc3)c(=O)c2cc1OC | -23.7 | –
2 | CCOc1ccccc1C1CC(c2ccc(Cl)cc2)Nc2nc(N)nn21 (stereo unspecified) | – | 16.4 µM (active)
3 | NC(N)=Nc1nc(-c2ccccc2)c2cc(Cl)ccc2n1 | – | 16.4 µM (active)
4 | COc1cc(CN2CCC(C(N)=O)CC2)ccc1OCc1ccccc1 | -5.51 | –
5 | COc1ccccc1-n1ccnc1SCC(=O)NC(C)(C)C | -15.4 | –
6 | CCN(C(=O)COC(=O)c1c(NC(C)=O)sc(C)c1C)C1CCS(=O)(=O)C1 (stereo unspecified) | -12.8 | –
7 | COc1ccc(CC(=O)N[C@@H]2c3cc(OC)c(OC)cc3C[C@H]2OCc2ccccc2)cc1 | -9.63 | –
8 | CCOC(=O)N1CCC(NC(=O)CCc2cn(C)c3ccccc23)CC1 | -15.3 | –
9 | O=C1CN(C(=O)COC(=O)C2CC(=O)N(Cc3ccco3)C2)c2ccccc2N1 (stereo unspecified) | -19.4 | –
10 | C[C@@H]1CN([C@H](C)CO)S(=O)(=O)c2ccc(C#C[C@@H](C)O)cc2O[C@@H]1CN(C)Cc1ccc(-c2ccccc2)cc1 | – | 6.51 µM (active)
11 | Oc1ccc(/C=N/N(Cc2ccccc2)c2ccccc2)cc1 | 0.739 | –
12 | N/C(=N/O)c1cccn1Cc1ccccc1[N+](=O)[O-] | 1.55 | –
13 | CCn1cc(CN2CCCC(CNS(=O)(=O)Cc3ccccc3)C2)cn1 (stereo unspecified) | 6.09 | –
14 | CCN1CCN(c2nc(Nc3cccc(F)c3)nc(N)c2[N+](=O)[O-])CC1 | -20.6 | –
15 | CCCN(CCC)CCNC(=O)Cn1cnc2sc(C)c(S(=O)(=O)N3CCC(C)CC3)c2c1=O | 7.29 | –
16 | CCOC(=O)N1CCN(c2c(NCCCN3CCCC(C)C3)c(=O)c2=O)CC1 (stereo unspecified) | -4.27 | –
17 | CC1=CC(=NNS(=O)(=O)c2ccc([N+](=O)[O-])cc2)CC(C)(C)C1 | -5.62 | –
18 | CCOC(=O)c1ccc(-c2ccc(/C=C(\C#N)C(=O)Nc3ccc(OCC)cc3)o2)cc1 | 1.66 | –
19 | Cc1cc(C)nc(N/N=C/c2ccc([N+](=O)[O-])o2)n1 | – | 16.4 µM (active)
20 | Cc1cc(=O)n2nc(N3CCCC(C(=O)NCc4ccc(Cl)cc4)C3)sc2n1 (stereo unspecified) | -14.3 | –
21 | Cc1ccc(S(=O)(=O)NNC(=S)NC(C)(C)C)cc1 | -10.7 | –
22 | Cc1ccc(-n2nc(-c3ccco3)cc2C(=O)NCc2cccnc2)cc1 | – | 18.4 µM (active)
23 | Oc1ccccc1C=NC1CCCCC1N=Cc1ccccc1O (stereo unspecified) | 7.72 | –
24 | CCS(=O)(=O)N1CCC(N2CCN(c3ccccc3)CC2)CC1 | -2.72 | –
25 | Cc1[nH]c2ccccc2c1C(=O)CN1CC(C)CC(C)C1 (stereo unspecified) | – | 8.2 µM (active)
26 | O=C(c1c(F)cccc1F)N1CCN(c2ncc(Br)cn2)CC1 | -26.9 | –

Row | SMILES | activity change, negative = growth inhibition [%] | Potency
27 | Cc1ccc(C)c(S(=O)(=O)Nc2cc(C)on2)c1 | 24.7 | –
28 | c1ccc(Nc2nc(-c3ccncc3)cs2)nc1 | – | 16.4 µM (active)
29 | O=C(CCn1nnc2ccccc2c1=O)N[C@@H](Cc1c[nH]c2ccccc12)C(=O)O | 2.6 | –
30 | CCc1ccc(C2CC(=O)c3c([nH]c(C(=O)OCc4ccc(C)cc4)c3C)C2)cc1 (stereo unspecified) | – | 7.31 µM (active)
31 | O=S1(=O)CCN2C(=N1)SC1=C2CCN(Cc2ccccc2)C1 | -16 | –
32 | O=C(CSc1nccc(=O)[nH]1)Nc1ccc(N2CCOCC2)c(Cl)c1 | -14.9 | –
33 | CCn1cc(S(=O)(=O)c2cccc(C)c2)c(=O)c2cc(F)c(N3CCN(C)CC3)cc21 | 6.93 | –
34 | Cc1cc(C(=O)COC(=O)CCCN2C(=O)c3ccccc3C2=O)c(C)n1C | -6.94 | –
35 | CC(Oc1ccc2c(-c3ccccc3)cc(=O)oc2c1)C(=O)NC(Cc1c[nH]c2ccccc12)C(=O)O (stereo unspecified) | 11.4 | –
36 | Cc1cccc(N2CCN(C(=O)c3cc4c(=O)[nH]c5ccccc5c4n3C)CC2)c1C | – | 18.4 µM (active)
37 | CCOC(=O)CNC(=O)/C(=C\c1ccc(F)cc1)NC(=O)c1ccccc1 | -0.762 | –
38 | COc1ccc(C(=O)NCC2CCCCC2)cc1S(=O)(=O)N1CCCC1 | -8.77 | –
39 | COCCn1c(=O)c(-c2cccc(F)c2)nc2cncnc21 | 2.81 | –
40 | CCOC(=O)c1c(C)oc2nc(C)nc(Nc3ccc(CC)cc3)c12 | -30.4 | –
41 | COc1cc(OC)c2c(c1)OC(=O)CC2c1cc(OC)c(OC)c(OC)c1 (stereo unspecified) | 4.96 | –
42 | CC1=C(c2ccc(F)cc2)S(=O)(=O)N=C1N1CCC(C(=O)NCCc2ccccc2C)CC1 | -20.4 | –
43 | Cc1occc(=O)c1OCc1c(Cl)cccc1Cl | 12.3 | –
44 | CC(=C/c1ccccc1)/C=N/NC(=O)c1cc(C)oc1C | -18.6 | –
45 | COc1ccc(Cl)cc1C(=O)OCC(=O)NCc1cccs1 | 22.9 | –
46 | Cc1ccc(O)c(CCc2ccccc2)n1 | -26.2 | –
47 | CCCc1c2oc(C(=O)O)cc(=O)c2cc2c(=O)cc(C(=O)O)n(CC)c12 | -4.78 | –
48 | CCS(=O)(=O)N1Cc2ccccc2CC1C(=O)Nc1ccc(OC)cc1OC (stereo unspecified) | -20.6 | –
49 | COc1cc(/C=C/C(=O)OCC(=O)N2CCOCC2)ccc1OCC#N | -18.8 | –
50 | CCCCC1=CC2=CC(=O)C(C)(OC(=O)CC)C(=O)C2=CN1CCCOC(C)C (stereo unspecified) | 5.48 | –
51 | O=C(NCC(=O)N1CCCCCCC1)c1ccccc1Cl | 12.3 | –
